Test systems include BT-549 breast; MDA-MB-435 melanoma; SW-620 colon; MCF7 breast; HCT-116 colon; HCC-2998 colon; KM12 colon.
Common to all, as to test: NCI-60 one-dose screen, 48 h (100 = growth as untreated, 0 = no growth, -100 = all killed)
Common to all, as to conditions: 10 µM unless noted

Each structure is given as a SMILES string. About 83,000 compounds went through this panel and 20% of them were active in at least one assay; those are over-represented in the sample as a whole.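 Assay: single dose, 48 h. Readout: percent growth (0 = no net growth; negative = cell death). Active: <10.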 Values without a mark were called inactive. Calls of active or inactive are those of the source.

For the compound `C1=CC2=CC=C3C=CC=C4C(c5nc6c7ccccc7c7ccccc7c6[nH]5)=CC(=C1)C2C34` (configuration not stated), the growth with BT-549 breast was 97.3%; in the experiment with MDA-MB-435 melanoma, 99.9%; in the experiment on SW-620 colon, 98.3%; in the experiment on MCF7 breast it was 76.9%; in the experiment with HCT-116 colon, 83.3%; with HCC-2998 colon, 111%. In the experiment on KM12 colon, the growth was 86.5%.
As to `N#C/C(=C/c1ccc(O)c([N+](=O)[O-])c1)c1nc(-c2ccc([N+](=O)[O-])cc2)cs1`, the growth with BT-549 breast was 36.3%; with MDA-MB-435 melanoma, 40.2%; in the experiment on SW-620 colon, 54.2%; in the experiment with MCF7 breast it was 25.8%; in the experiment with HCT-116 colon, 33.8%; with HCC-2998 colon, 30.4%. The growth in the experiment on KM12 colon is 36%.
For `Nc1n[nH]c2cccc(C#Cc3cccc(NC(=O)c4cc(N5CCOCC5)cc(C(F)(F)F)c4)c3)c12`, the growth in the experiment on BT-549 breast was 63.4%; with MDA-MB-435 melanoma, 45.8%; in the experiment on SW-620 colon it was 46.6%; in the experiment with MCF7 breast, 46.6%; in the experiment with HCT-116 colon, 19.4%; in the experiment with HCC-2998 colon, 31.3%. The growth in the experiment on KM12 colon is 54.5%.
For the compound `Nc1ccccc1NC(=O)c1ccc(CSc2nc(N3CCOCC3)c3cccn3n2)cc1`, the growth in the experiment with BT-549 breast is 15.3%; with MDA-MB-435 melanoma, -21.2% (active); in the experiment on SW-620 colon, 9.25% (active); in the experiment with MCF7 breast, 10.3%; in the experiment on HCT-116 colon, 6.78% (active); in the experiment on HCC-2998 colon, 17.6%. Further, the growth in the experiment with KM12 colon was 16.6%.
Consider `NS(=O)(=O)c1ccc(-n2nc(-c3ccccc3)ccc2=O)cc1`, for which the growth was 123% with BT-549 breast; 113% with MDA-MB-435 melanoma; 108% with SW-620 colon; 96% in the experiment on MCF7 breast; 102% with HCT-116 colon; 108% with HCC-2998 colon. Besides, the growth with KM12 colon is 99.6%.
On to `C=C(C)[C@@H]1CC[C@]2(C(=O)N3CCN(C)CC3)CC[C@]3(C)[C@H](CC[C@@H]4[C@@]5(C)C/C(=C/c6ccco6)C(=O)C(C)(C)[C@@H]5CC[C@]43C)[C@@H]12`, for which the growth in the experiment with BT-549 breast was 79.5%; in the experiment with MDA-MB-435 melanoma it was 72.8%; in the experiment with SW-620 colon, 74%; with MCF7 breast, 36.1%; in the experiment with HCT-116 colon, 46.9%; in the experiment with HCC-2998 colon, 92.3%. Also, in the experiment on KM12 colon, the growth was 72.5%.
Consider `O=C1CCc2ccccc2N1`, for which the growth in the experiment on BT-549 breast is 107%; in the experiment with MDA-MB-435 melanoma, 97.6%; in the experiment with SW-620 colon, 102%; in the experiment on MCF7 breast, 96.6%; in the experiment with HCT-116 colon, 101%; in the experiment with HCC-2998 colon, 84.8%. Besides, in the experiment with KM12 colon, the growth was 96.6%.
On to `COc1cc2nc3c(=O)n(CCN(C)C)cnn3c(=O)c2cc1OC`, for which the growth in the experiment with BT-549 breast is 98.6%; with MDA-MB-435 melanoma it was 97.3%; with SW-620 colon, 97%; in the experiment on MCF7 breast it was 95.9%; with HCT-116 colon, 101%; with HCC-2998 colon, 99.3%. In the experiment with KM12 colon, the growth is 95.1%.
As to `COCCc1n(Cc2ccc3ccccc3c2)c2ccccc2[n+]1Cc1ccc2ccccc2c1`, the growth is -48.5% (active) in the experiment on BT-549 breast; -87.5% (active) with MDA-MB-435 melanoma; -73.7% (active) with SW-620 colon; -68.1% (active) with MCF7 breast; -81.2% (active) in the experiment on HCT-116 colon; -78.1% (active) with HCC-2998 colon. In addition, the growth in the experiment with KM12 colon was -86.2% (active).
Regarding `O=c1[nH]c2ccccc2cc1-c1nc2ccc(Cl)cc2[nH]1`, the growth was 43% in the experiment on BT-549 breast; 32.5% in the experiment on MDA-MB-435 melanoma; 42.5% in the experiment with SW-620 colon; 23.8% with MCF7 breast; 22.2% in the experiment on HCT-116 colon; 79.7% with HCC-2998 colon. Moreover, the growth with KM12 colon was 5.1% (active).
As to `C=C(C)[C@@H]1CC[C@]2(C(=O)OCCOCCOCC[P+](c3ccccc3)(c3ccccc3)c3ccccc3)CC[C@]3(C)[C@H](CC[C@@H]4[C@@]5(C)CC[C@H](OC(C)=O)C(C)(C)[C@@H]5CC[C@]43C)[C@@H]12`, the growth was -89.8% (active) in the experiment on BT-549 breast; -91.3% (active) in the experiment on MDA-MB-435 melanoma; -77.9% (active) with SW-620 colon; -76% (active) with MCF7 breast; -92.2% (active) with HCT-116 colon; -88.4% (active) in the experiment on HCC-2998 colon. Moreover, in the experiment on KM12 colon, the growth is -89.8% (active).
`S=c1ssnc1-c1cc2ccccc2o1`: the growth in the experiment with BT-549 breast is 103%; with MDA-MB-435 melanoma it was 57%; with SW-620 colon, 71.5%; in the experiment with MCF7 breast it was 65.5%; with HCT-116 colon, 59.5%; with HCC-2998 colon it was 98.3%. The growth with KM12 colon is 81.6%.
Regarding `NC(=N\N=C\c1ccccc1O)/C(N)=N/N=C/c1ccccc1O`, the growth with BT-549 breast is 72%; with MDA-MB-435 melanoma, 72.2%; in the experiment on SW-620 colon, 71.5%; in the experiment on MCF7 breast, 69.4%; in the experiment on HCT-116 colon, 81.3%; in the experiment with HCC-2998 colon, 99.1%. Moreover, in the experiment on KM12 colon, the growth was 55.8%.
Turning to `CCOC(=O)c1ccc(Nc2ncnc3ccc(NC(=O)c4ccccc4)cc23)cc1`, the growth was 86.5% in the experiment with BT-549 breast; 91.1% in the experiment on MDA-MB-435 melanoma; 96% in the experiment on SW-620 colon; 75.7% with MCF7 breast; 91.4% with HCT-116 colon; 97.3% in the experiment on HCC-2998 colon. The growth in the experiment with KM12 colon was 75.2%.
On to `COc1cc(/C=C/C(=O)/C=C/c2cc3ccc(Cl)cc3n(Cc3ccccc3)c2=O)ccc1O`, for which the growth was -19.2% (active) in the experiment with BT-549 breast; -19.1% (active) in the experiment with MDA-MB-435 melanoma; 3.39% (active) in the experiment with SW-620 colon; 26.2% in the experiment with MCF7 breast; -82.6% (active) with HCT-116 colon; -73.8% (active) in the experiment with HCC-2998 colon. For the same compound, the growth in the experiment on KM12 colon was -52.3% (active).
For the compound `Cc1c(Cl)cccc1NC(=O)c1sc2nc3c(cc2c1N)COCC3`, the growth in the experiment with BT-549 breast was 49.6%; in the experiment with MDA-MB-435 melanoma it was -20% (active); in the experiment with SW-620 colon, 22.8%; in the experiment on MCF7 breast it was 16.4%; in the experiment with HCT-116 colon, 19.7%; in the experiment with HCC-2998 colon, 65.1%. In addition, the growth in the experiment on KM12 colon was 31.8%.
As to `COc1ccc2c(c1)Oc1nc(N)c(C#N)c(N)c1C2Sc1ccc(O)cc1` (configuration not stated), the growth in the experiment on BT-549 breast was 92.4%; with MDA-MB-435 melanoma, 99.5%; in the experiment on SW-620 colon it was 68.6%; in the experiment on MCF7 breast, 33.6%; in the experiment with HCT-116 colon, 89.6%; with HCC-2998 colon it was 98.5%. For the same compound, the growth in the experiment with KM12 colon is 97.9%.
`Cn1nc(C(F)(F)F)c(-c2cc(C(F)(F)F)cc(C(F)(F)F)c2)c1-c1ccc(OCc2ccc(Cl)cc2)cc1O`: the growth in the experiment with BT-549 breast was 2.72% (active); with MDA-MB-435 melanoma it was 11.4%; in the experiment with SW-620 colon, 13.1%; in the experiment with MCF7 breast, 3.01% (active); in the experiment with HCT-116 colon it was 3.65% (active); in the experiment on HCC-2998 colon it was 5.78% (active). Also, the growth in the experiment on KM12 colon is 5.04% (active).
In the case of `CCCn1c(N)c(C(N)=O)sc1=S`, the growth was 118% in the experiment on BT-549 breast; 109% in the experiment with MDA-MB-435 melanoma; 101% in the experiment with SW-620 colon; 106% in the experiment with MCF7 breast; 101% in the experiment with HCT-116 colon; 110% in the experiment with HCC-2998 colon. Also, the growth in the experiment on KM12 colon is 97.4%.
Consider `O=C(Nc1ccccc1)NS(=O)(=O)c1c[nH]c(=S)[nH]c1=O`, for which the growth was 92.1% in the experiment with BT-549 breast; 108% with MDA-MB-435 melanoma; 105% with SW-620 colon; 100% with MCF7 breast; 93.8% in the experiment on HCT-116 colon; 114% in the experiment with HCC-2998 colon. The growth in the experiment with KM12 colon was 105%.
Regarding `O=C1NN(c2ccccc2)C(c2ccc(Cl)cc2)N2CCC[C@H]12` (some centres not stated), the growth in the experiment on BT-549 breast is 117%; in the experiment with MDA-MB-435 melanoma, 99.2%; with SW-620 colon it was 87.3%; in the experiment with MCF7 breast, 79.9%; with HCT-116 colon, 99.7%; in the experiment on HCC-2998 colon, 88.1%. Also, in the experiment with KM12 colon, the growth is 94.9%.
Take `NS(=O)(=O)c1ccc(C2C3=C(CCCC3=O)OC3=C2C(=O)c2ccccc2C3=O)cc1` (configuration not stated): the growth in the experiment with BT-549 breast was -99.8% (active); with MDA-MB-435 melanoma, -93% (active); in the experiment with SW-620 colon, -45.4% (active); with MCF7 breast it was -61.5% (active); with HCT-116 colon, -73.6% (active); with HCC-2998 colon it was -61.4% (active). In addition, the growth in the experiment on KM12 colon was -29.1% (active).
Regarding `CCCCOc1nc2ccc(C)cc2cc1/C=C/C(=O)/C=C/c1ccc2c(c1)OCO2`, the growth in the experiment with BT-549 breast is 75.9%; in the experiment with MDA-MB-435 melanoma, 35.8%; with SW-620 colon it was 99.5%; in the experiment on MCF7 breast it was 37.8%; in the experiment with HCT-116 colon it was 10.5%; in the experiment with HCC-2998 colon, 106%. Moreover, the growth with KM12 colon is 87.3%.
As for `O=C1Nc2ccc(Cl)cc2/C1=N/c1nc(-c2ccc(Cl)cc2)cs1`, the growth in the experiment with BT-549 breast was 17.4%; in the experiment with MDA-MB-435 melanoma, -82.3% (active); in the experiment with SW-620 colon, 12.9%; in the experiment on MCF7 breast, 5.81% (active); with HCT-116 colon, 3.16% (active); in the experiment on HCC-2998 colon it was 9.52% (active). In addition, the growth in the experiment on KM12 colon is 1.73% (active).
In the case of `COc1cccc(NC(=O)Nc2ccc(Nc3ncnc4[nH]c(C)c(C)c34)cc2)c1`, the growth was 97.7% in the experiment with BT-549 breast; 102% in the experiment with MDA-MB-435 melanoma; 110% in the experiment with SW-620 colon; 91.1% with MCF7 breast; 116% in the experiment with HCT-116 colon; 115% with HCC-2998 colon. For the same compound, in the experiment on KM12 colon, the growth was 70.6%.
Turning to `COc1ccc2[nH]c(=O)c(/C=C/C(=O)c3ccccc3OC)cc2c1`, the growth in the experiment on BT-549 breast is 18.9%; with MDA-MB-435 melanoma, -10% (active); in the experiment with SW-620 colon it was 8.4% (active); with MCF7 breast, 10%; in the experiment on HCT-116 colon, 16%; with HCC-2998 colon it was 23.1%. Further, the growth with KM12 colon was 4.37% (active).

The values are drawn from PubChem BioAssay (NCI).
